# Test results published in PubChem BioAssay (NCI).
# Where “and” joins values, the source holds several entries; their conditions need not be identical. Identical values can stand only once. About 83,000 compounds went through this panel and 20% of them were active in at least one assay; those are over-represented in the sample as a whole.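 Method: cells in 96-well plates; compound added at one concentration; 48 h incubation; percent growth measured; values under 10 scored active.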 Values without a mark were called inactive. Calls of active or inactive are those of the source.
# System: MDA-MB-468 breast
# Experiment: NCI-60 one-dose screen, 48 h (100 = growth as untreated, 0 = no growth, -100 = all killed)
# Settings: 10 µM unless noted
row,SMILES,growth
1,CCN(CC)CCCC(C)Nc1c2ccc(Cl)cc2nc2cc(OC)c(OC)cc12 (stereo not given),-44% (active)
2,Cn1c2nc3ccccc3c-2cc2ccccc21,41.3%
3,NC(=O)c1ccc(N=C(N)N=C(N)N)cc1,84.5%
4,CCCCCCN(CCCCCC)CCCNc1nccc2ccccc12,-6.34% (active)
5,NCCCc1nnc(CCC(=O)c2nc3ccccc3[nH]2)o1,107%
6,O=[N+]([O-])c1ccc(Oc2ccccc2)cc1,103% and 113%
7,C[C@@H]1CC2C3CCC4=CC(=O)C=C[C@]4(C)[C@@]3(Cl)[C@@H](O)C[C@]2(C)[C@@]1(OC(=O)c1ccco1)C(=O)CCl (stereo not given in full),104%
8,Oc1ccccc1O,91.1%
9,O=c1[nH]c(=O)c2[nH]c(=O)[nH]c2[nH]1,85.6%
10,COc1ccc(/C(C)=C(\c2ccc(Cl)cc2)c2ccc(OCCN3CCCCCC3)cc2)cc1F,35.3%
11,CCOC(=O)C1=C(C)N=C2Sc3cc(OC(F)(F)F)ccc3N2[C@H]1c1ccccn1,29.1%
12,O=c1[nH]nc(SC2CCCCC2)c(=O)[nH]1,116%
13,COc1cc(C(=O)n2nc(N3CCOCC3)c3cc(-n4cccc4)ccc32)cc(OC)c1OC,49.2%
14,Cc1nn(-c2ccccc2)c2nc(Cl)c(/C=C/C(=O)c3ccccc3)c(-c3ccccc3)c12,105%
15,COc1ccc([C@@H]2c3[nH]c4ccccc4c3C[C@H]3C(=O)N(C4CCN(CC5CCCCC5)CC4)CC(=O)N23)c(OC)c1,58.7%
16,O=C(/C=C/Nc1ccc(S(=O)(=O)Nc2ncccn2)cc1)c1ccc(N=Cc2c(O)[nH]c3ccccc23)cc1,109%
17,COc1ccc(S(=O)(=O)n2cc(C=O)c3ccccc32)c(OC)c1,84.7%
18,CCOC(=O)c1c(NC(=O)c2cccc(C(F)(F)F)c2)sc2c3c(ccc12)OCN(C)C3,-67.2% (active)
19,CC(=O)Nc1ccccc1-c1n[nH]c(=O)[nH]c1=O,102%
20,O=C(CCl)Oc1ccc(-c2ccccc2)c(Br)c1,97.5%

row,SMILES,growth
1,C=C1C(=O)O[C@H]2[C@H]1CC/C(COC(=O)NCC(C)c1ccc(CC(C)C)cc1)=C\CC[C@@]1(C)O[C@@H]21 (stereo not given in full),-64% (active)
2,CCO/C=C1\SC(=S)N(c2cccc(O)c2)C1=O,87.6%
3,COc1cc(C(=O)c2cc(C)c3[nH]c4ccc(Cl)cc4c3c2C)cc(OC)c1OC,-13.2% (active)
4,CCCCS(=O)(=O)Oc1ccc(-c2nc(C)c(C(=O)OCC)s2)cc1C=O,52.1%
5,CN1CCN(Cc2ccc(NC(=O)c3cncc(C#Cc4cnn5ccccc45)c3)cc2C(F)(F)F)CC1,-36.1% (active)
6,C#Cc1nc(Nc2cc(C)[nH]n2)c2ccccc2n1,-23.2% (active)
7,CCOC(=O)C(CCC1=NC(C)(C)CC(C)O1)C(=O)OCC (stereo not given),70.5%
8,CC1=C(O)C(=O)CC1,104%
9,Cc1ccc(NS(=O)(=O)c2ccc3c(c2)C(=O)CC(c2ccc(C(=O)C(C)C)cc2)N3)cc1C (stereo not given),-3.79% (active)
10,C=C(C)[C@@H]1CC[C@]2(C(=O)N3CCN(C)CC3)CC[C@]3(C)[C@H](CC[C@@H]4[C@@]5(C)CC[C@H](OC(=O)c6ccccc6C(=O)O)C(C)(C)[C@@H]5CC[C@]43C)[C@@H]12,107%
11,Cc1nc(/N=C(N)/N=C(\N)c2cccc(Br)c2)sc1C,32.5%
12,COc1ccc(/C(C)=C(/c2ccc(OCCCN(C)C)cc2)c2ccc(OC(=O)c3ccccc3)cc2)cc1,94.9%
13,CCN(CC)CCNC(=O)c1ccc(NCN2C(=O)NC(c3ccccc3)(c3ccccc3)C2=O)cc1,101% and 111%
14,NC(CSC(c1ccccc1)(c1ccccc1)c1ccccc1)C(=O)NCC(=O)O (stereo not given),55%
15,O=P(O)(O)C(O)(Cc1cccnc1)P(=O)(O)O,80.6%
16,O=S(=O)(NCCCNc1nccc(-n2cnc3ccccc32)n1)c1ccc(F)cc1,50.2%
17,CC[C@@]1(O)C(=O)OCc2c1cc1n(c2=O)Cc2cc3c(CN(C)C)c(O)ccc3nc2-1,-58.2% (active)
18,O=C1/C=C/[C@@H](O)[C@@H]2C[C@@H](O)C[C@H]2/C=C/CCC[C@H]([C@@H](O)CO)O1,-5.34% (active)
19,COc1ccc(S(=O)(=O)N2CCN(C)CC2)cc1NC(=O)c1[nH]c(C)c2c1CCCCC2=O,39.8%
20,CCCCCCCCCCCCCCCCCC1=NCCN1CS(=O)(=O)O,99.2%
